For experiment [1], the system named is Zika virus NS2B-NS3 protease. The experiment is described as follows: Primary screen GU AMC qHTS for Zika virus inhibitors (AID 1347154).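 Further: 0% = no-inhibitor control and -100% = no-enzyme control; nearly all actives have a fitted effect of over 70% in size.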 An outline of the steps: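 Unlinked Zika NS2B hydrophilic domain–NS3 protease complex at 25 nM in 10 mM Tris-HCl pH 8.0, 0.01% Tween 20, with an AMC peptide substrate. Fluorescence change (340/450 nm) over 15 min at room temperature, normalized to controls, fitted to 4-parameter Hill.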

The target in experiment [2] is Cytochrome P450 1A2 (Homo sapiens) (UniProt P05177). As to the kind of experiment: p450-cyp1a2 (AID 410; calls by dose curve;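 further: -100% = full effect of reference inhibitor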). The method in brief:
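Luminescent readout of luciferin formed from Luciferin-ME by human CYP1A2; data normalized against complete inhibition by 57 uM furafylline. Enzyme 20nM, substrate 100uM at Km, 100mM KPO4 buffer, 60 min reaction at room temperature.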

Experiment [3] has as its target Glucocorticoid receptor (Homo sapiens) (UniProt P04150). As to the kind of experiment: GR-GFP Redistribution (AID 450;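 active means compounds whose dose series gives a full or clear partial fitted curve of increased nuclear translocation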; further: potency means the concentration at half of the fitted maximal effect). The following applies: U2OS GR-GFP nuclear translocation, laser cytometry, 2 h.
Experiment [4] has the same target. The experiment is described as follows: GR-EFC Redistribution (AID 451; calls by dose curve; further: potency means the concentration at half of the fitted maximal effect). The following applies: CHO-K1 GR-EFC translocation, beta-gal luminescence, 2 h. An outline of the steps: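 CHO-K1 cells expressing nuclear EA and GR-ED fragments of b-gal; compounds titrated up to 46 uM final, 2 h at 37 C. GR nuclear translocation read as complemented b-gal luminescence after 1 h RT detection.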

The target of experiment [5] is Mitogen-activated protein kinase 10 (Mus musculus) (UniProt Q61831). The experiment is described as follows: JNK3 AlphaScreen Assay (AID 530; active means well fitted curve in either direction with a large enough effect, not every such curve was filed as active;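 further: kinase came from lysate of stimulated human HepG2 cells; signal reports phosphorylation of biotinylated GST-cJun 1-79 at Ser73 with 10 µM ATP; series mostly up to about 57 µM; on the % scale 0 is the no-effect control and ±100 the full control effect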). The method in brief: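 Pre-activated (IL-1β/TNFα) JNK3 in HepG2 lysates phosphorylates biotin-GST-cJun(1-79), 10 uM ATP; anti-phospho-cJun(Ser73) AlphaScreen read at room temperature, pH 7.6 Tris buffer. Compounds pre-incubated 15 min as titrations.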

Experiment [6] has as its target 3',5'-cyclic-AMP phosphodiesterase 4B (Homo sapiens) (UniProt Q07343). As to the kind of experiment: qHTS Assay for Inhibitors of PDE-IV (AID 607; active means well fitted activation curve with a large enough effect in the main read-out, with a control signal flat, not every such curve was filed as active; further: % of control where 0% means no effect). An outline of the steps:
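HEK293 ACTOne cells with CNG channel (1000/well), endogenous PDE4; membrane potential dye, compounds up to 22.9 uM final. Fluorescence Ex 535/Em 590; RO 20-1724 (100 uM final) as reference.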

Experiment [7] addresses Guanine nucleotide-binding protein G(i) subunit alpha-1 (Homo sapiens) (UniProt P63096). The experiment is described as follows: qHTS Assay for Inhibitors of RGS12 GoLoco Motif Activity (Green Fluorophore) (AID 879).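 Further: 0% = labeled peptide with Gαi1 and full inhibition = labeled peptide alone without protein; negative values mean loss of peptide binding seen as reduced polarization.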 The method in brief:
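Fluorescence polarization assay: 50 nM Gαi1 with 10 nM FITC-labeled RGS12 GoLoco peptide in 10 mM Tris pH 7.5, 150 mM NaCl, 0.1 mM GDP, 0.05% NP40, 10 min at room temperature with compound.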
A general note: Quantitative high-throughput screening tests each substance at several concentrations.

The target of experiment [8] is Cytochrome P450 2C19 (Homo sapiens) (UniProt P33261). The experiment is described as follows: qHTS Assay for Inhibitors and Substrates of Cytochrome P450 2C19 (AID 899). Further: potency means the concentration at half of the fitted maximal effect; nearly all actives have a fitted effect of over 60% in size. An outline of the steps:
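5 nM human CYP2C19 with 10uM Luciferin-H EGE (at KM) in 50mM KPO4, compound preincubated 10 min at 37C, then NADPH regeneration for 60 min at 37C. Luciferin read by luminescence after detection reagent; normalized to 57uM ketoconazole as full inhibition.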

The nature of experiment [9]: qHTS Assay for Identification of Small Molecule Antagonists for Thrombopoietin (TPO) Signaling Pathway (AID 918). Further: potency means the concentration at half of the fitted maximal effect; nearly all actives have a fitted effect of over 60% in size. The following applies: TPO-dependent cell signaling reporter, antagonist mode. An outline of the steps:
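Ba/F3 (murine, hTPO-R, GPIIb-luc reporter); overnight IL-3 withdrawal; cpd + TPO 26 pM final (EC50); 24 h 37 C/5% CO2; Steadylite luminescence after 10 min RT.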

The target in experiment [10] is Pyruvate kinase (Leishmania mexicana) (UniProt Q27686). As to the kind of experiment: qHTS Validation Assay for Inhibitors of Leishmania Mexicana Pyruvate Kinase (AID 945).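 Further: 0% = DMSO only neutral control wells.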 An outline of the steps:
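qHTS eight-point titrations against 0.2 nM LmPYK (E451W) in imidazole buffer pH 7.2 with 0.5 mM PEP, 0.1 mM ADP; 1 h, room temperature. Readout: PKLight luminescence, normalized to neutral DMSO wells.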

Experiment [11] concerns the target Alpha-galactosidase (Coffea arabica) (UniProt Q42656). As to the kind of experiment: Counterscreen for Glucocerebrosidase Inhibitors: qHTS Assay for Coffee Bean alpha-Galactosidase at pH 4.5 (AID 957).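 Further: series mostly up to about 77 µM; plate controls were enzyme alone for no effect and no enzyme for full effect.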 An outline of the steps:
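Coffee bean alpha-galactosidase 2 nM, substrate 4-MU-alpha-Gal 80 uM, pH 4.5 citrate/Tween-20, 20 min RT. Cpd titration 0.7 nM–77 uM. Stop pH 10, fluorescence 365/440 nm; Hill-equation AC50.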
Background: A counterscreen serves to expose hits that act by an unwanted route or on another target.

Experiment [12] deals with Alpha-galactosidase A (Homo sapiens) (UniProt P06280). The experiment is described as follows: Counterscreen for Glucocerebrosidase Inhibitors: qHTS Assay for Human alpha-Galactosidase at pH 4.5 (AID 992). Further: 0% is about no effect. An outline of the steps:
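Human enzyme (2 nM) with 80 uM 4-methylumbelliferyl alpha-D-galactopyranoside in 50 mM citric acid, 0.005% Tween-20, pH 4.5, 20 min at room temperature. Compounds 0.7 nM–77 uM; fluorescence Ex 365/Em 440 after pH 10 stop; AC50 from Hill fits.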

For experiment [13], the target named is alpha-glucosidase (Oryza sativa, rice) (UniProt Q653V4). The experiment is described as follows: Counterscreen for Glucocerebrosidase Inhibitors: qHTS Assay for Rice alpha-Glucosidase at pH 5.0 (AID 997).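 Further: 0% = full activity with enzyme and -100% = basal without enzyme.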 An outline of the steps: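 Rice alpha-glucosidase (4 nM final) with 400 uM 4-methylumbelliferyl-alpha-D-glucopyranoside in citrate buffer pH 5.0, 20 min at room temperature, stopped at pH 10; fluorescence 365/440 nm, compounds 0.7 nM–77 uM, AC50 from Hill fits.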

The target of experiment [14] is Alpha-galactosidase (Coffea arabica) (UniProt Q42656). As to the kind of experiment: Counterscreen for Glucocerebrosidase Inhibitors: qHTS Assay for Coffee Bean alpha-Galactosidase at pH 5.9 (AID 998).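 Further: plate controls were uninhibited enzyme for no effect and no-enzyme basal signal for full effect.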 An outline of the steps: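 Green coffee bean enzyme (2 nM) with 4-methylumbelliferyl alpha-D-galactopyranoside (80 uM) in 50 mM citric acid, 0.005% Tween-20, pH 5.9, 20 min at room temperature; compounds 0.7 nM–77 uM. Stopped at pH 10, fluorescence Ex365/Em440; Hill-fit AC50.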
Sequence of Alpha-galactosidase (Coffea arabica) (Q42656 whole entry, looked up): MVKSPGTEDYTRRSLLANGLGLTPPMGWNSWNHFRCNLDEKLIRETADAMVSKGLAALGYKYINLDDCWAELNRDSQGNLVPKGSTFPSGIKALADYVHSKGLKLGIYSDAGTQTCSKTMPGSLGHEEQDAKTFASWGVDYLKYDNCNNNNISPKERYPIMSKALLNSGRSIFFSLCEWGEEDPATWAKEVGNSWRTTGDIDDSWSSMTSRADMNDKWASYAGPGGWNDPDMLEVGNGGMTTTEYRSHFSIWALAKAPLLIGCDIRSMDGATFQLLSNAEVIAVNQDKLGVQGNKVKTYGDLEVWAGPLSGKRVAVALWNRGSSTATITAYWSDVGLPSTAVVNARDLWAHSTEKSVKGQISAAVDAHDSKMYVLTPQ

Experiment [15] concerns the target Ubiquitin carboxyl-terminal hydrolase 1 (Homo sapiens) (UniProt O94782). As to the kind of experiment: Inhibitors of USP1/UAF1: Pilot qHTS (AID 504865).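 Further: rhodamine fluorescence freed from ubiquitin-rhodamine substrate followed over time; top concentration of the series differs between compounds; on the % scale 0 is the no-effect control and ±100 the full control effect; nearly all actives have a fitted effect of over 35% in size.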 The method in brief: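 Enzyme-free wells gave the negative control, while test wells held 1nM USP1/UAF1 preincubated with compound for 15 min at room temperature. Ub-Rho at 150nM final started the reaction, and fluorescence at 480/540 nm was recorded kinetically.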

The target of experiment [16] is DNA dC->dU-editing enzyme APOBEC-3G (Homo sapiens) (UniProt Q9HC16). As to the kind of experiment: qHTS for inhibitors of Vif-A3G interactions: Validation (AID 588379). Further: 0% is about no effect. An outline of the steps:
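HeLa cells stably expressing Vif and A3G-eYFP, 700 cells/well, incubated overnight at 37 deg C, then exposed to compound overnight at 37 deg C. Inhibition of Vif-mediated degradation read as increased yellow fluorescence (Ex 488/Em 500-530) by laser-scanning cytometry.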

The nature of experiment [17]: Counterscreen qHTS for small molecule stabilizers of the endoplasmic reticulum resident proteome: GLuc-NoTag assay (AID 1508627).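 Further: series mostly up to about 76 µM; 0% = thapsigargin alone and -100% = DMSO vehicle control.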 The method in brief: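 SH-SY5Y cells stably expressing constitutively secreted GLuc without SERCaMP tag, exposed to compound for 19 hr, then to 100 nM thapsigargin for 4 hr at 37C. Medium luciferase was read by coelenterazine luminescence without lysis.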

Experiment [18] in a line: Confirmatory qHTS for small molecule stabilizers of the endoplasmic reticulum resident proteome: Secreted ER Calcium Modulated Protein (SERCaMP) assay (AID 1508628). Further: nearly all actives have a fitted effect of over 40% in size. Further: potency means the concentration at half of the fitted maximal effect. An outline of the steps: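 SH-SY5Y cells stably expressing GLuc-SERCaMP, treated 16 h with compound (primary 1.53, 7.67, 38.3 uM; confirmation 11 concentrations, up to 76.6 uM), then 100 nM thapsigargin for 4 h. Secreted Gaussia luciferase in medium read by coelenterazine luminescence.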

The nature of experiment [19]: Cell Viability qHTS for small molecule stabilizers of the endoplasmic reticulum resident proteome (AID 1508629).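 Further: human SH-SY5Y neuroblastoma cells carrying the GLuc-SERCaMP reporter; compound exposure about 46 h in total before the viability read; on the % scale 0 is the no-effect control and ±100 the full control effect.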 The following applies: cell viability counter-screen, 100 nM thapsigargin for final 4 h.

Structures are written as SMILES. Where “and” joins values, the source holds several entries; their conditions need not be identical. Identical values can stand only once. Inconclusive results are not listed. The source holds several records for some structures; these can differ, active in one and inactive in another. Calls of active or inactive are those of the source. Unless noted, the call rests on the fitted dose curve; in most records, active means well fitted curve in the direction sought with a large enough effect; inconclusive means small, poorly fitted or top-dose-only effect, or another doubt; inactive means no such curve, though single readings can be large; an effect the other way counts as inactive or inconclusive. Where only a bound is given, the exact number is not on record here.

Sequence of Glucocorticoid receptor (Homo sapiens) (P04150 whole entry, looked up, the tested form may be a part): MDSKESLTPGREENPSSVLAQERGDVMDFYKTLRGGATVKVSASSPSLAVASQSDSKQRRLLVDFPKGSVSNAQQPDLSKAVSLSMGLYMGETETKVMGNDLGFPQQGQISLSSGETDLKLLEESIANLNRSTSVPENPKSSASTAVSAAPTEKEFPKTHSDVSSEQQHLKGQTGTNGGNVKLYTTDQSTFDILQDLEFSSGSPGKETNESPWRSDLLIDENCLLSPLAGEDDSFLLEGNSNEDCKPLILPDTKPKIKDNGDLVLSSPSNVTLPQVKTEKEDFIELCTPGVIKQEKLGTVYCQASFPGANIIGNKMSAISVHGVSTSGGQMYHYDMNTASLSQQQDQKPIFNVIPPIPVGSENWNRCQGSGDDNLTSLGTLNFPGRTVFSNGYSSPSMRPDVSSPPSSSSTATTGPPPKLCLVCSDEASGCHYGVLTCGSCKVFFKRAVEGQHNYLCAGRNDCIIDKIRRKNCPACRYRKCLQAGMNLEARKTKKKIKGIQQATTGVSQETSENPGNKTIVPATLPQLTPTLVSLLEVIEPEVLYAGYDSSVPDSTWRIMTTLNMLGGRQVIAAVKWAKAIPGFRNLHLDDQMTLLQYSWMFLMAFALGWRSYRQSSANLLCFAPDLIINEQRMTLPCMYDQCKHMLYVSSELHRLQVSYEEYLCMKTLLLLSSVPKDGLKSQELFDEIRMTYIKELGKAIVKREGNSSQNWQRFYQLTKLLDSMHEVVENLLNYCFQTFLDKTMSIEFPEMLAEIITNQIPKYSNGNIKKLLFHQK
Sequence of DNA dC->dU-editing enzyme APOBEC-3G (Homo sapiens) (Q9HC16 whole entry, looked up): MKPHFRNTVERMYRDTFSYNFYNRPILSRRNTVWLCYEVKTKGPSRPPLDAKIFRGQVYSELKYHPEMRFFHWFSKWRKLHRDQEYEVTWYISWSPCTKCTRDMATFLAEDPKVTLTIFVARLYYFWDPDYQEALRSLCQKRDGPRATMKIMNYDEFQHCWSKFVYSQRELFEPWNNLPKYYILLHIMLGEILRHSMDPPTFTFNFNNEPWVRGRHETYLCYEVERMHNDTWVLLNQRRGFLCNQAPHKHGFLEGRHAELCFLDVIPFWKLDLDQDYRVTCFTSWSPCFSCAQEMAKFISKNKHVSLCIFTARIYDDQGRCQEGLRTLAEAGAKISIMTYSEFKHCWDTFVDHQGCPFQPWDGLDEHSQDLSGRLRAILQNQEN
Sequence of Cytochrome P450 2C19 (Homo sapiens) (P33261 whole entry, looked up): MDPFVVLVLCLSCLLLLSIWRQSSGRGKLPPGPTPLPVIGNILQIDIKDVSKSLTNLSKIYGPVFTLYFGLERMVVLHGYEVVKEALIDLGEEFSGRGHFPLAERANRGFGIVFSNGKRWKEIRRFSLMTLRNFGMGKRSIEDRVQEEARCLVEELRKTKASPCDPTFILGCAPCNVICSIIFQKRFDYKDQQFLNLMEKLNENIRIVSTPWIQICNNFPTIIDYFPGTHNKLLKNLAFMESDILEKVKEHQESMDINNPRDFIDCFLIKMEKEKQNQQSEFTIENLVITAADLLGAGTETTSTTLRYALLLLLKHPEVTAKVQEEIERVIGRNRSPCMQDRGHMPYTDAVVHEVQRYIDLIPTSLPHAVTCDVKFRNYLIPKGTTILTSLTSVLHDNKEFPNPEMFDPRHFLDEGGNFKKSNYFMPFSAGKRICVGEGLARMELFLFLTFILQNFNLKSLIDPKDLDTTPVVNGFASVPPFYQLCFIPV
Sequence of Pyruvate kinase (Leishmania mexicana) (Q27686 2-499 E452W): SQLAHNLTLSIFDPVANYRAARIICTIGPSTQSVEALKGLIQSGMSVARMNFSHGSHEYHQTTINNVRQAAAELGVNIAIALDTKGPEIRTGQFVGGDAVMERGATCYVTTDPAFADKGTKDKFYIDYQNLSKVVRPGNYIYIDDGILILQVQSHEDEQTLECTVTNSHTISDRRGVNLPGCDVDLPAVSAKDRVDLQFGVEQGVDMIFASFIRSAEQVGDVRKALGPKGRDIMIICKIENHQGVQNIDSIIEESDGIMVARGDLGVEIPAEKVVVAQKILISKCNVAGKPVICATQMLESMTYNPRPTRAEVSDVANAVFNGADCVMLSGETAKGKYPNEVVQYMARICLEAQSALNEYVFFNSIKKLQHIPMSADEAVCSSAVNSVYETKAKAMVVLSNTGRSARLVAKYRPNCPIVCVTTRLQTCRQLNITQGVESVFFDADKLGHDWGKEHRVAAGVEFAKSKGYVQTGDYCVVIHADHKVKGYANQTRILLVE
Sequence of Guanine nucleotide-binding protein G(i) subunit alpha-1 (Homo sapiens) (P63096 whole entry, looked up): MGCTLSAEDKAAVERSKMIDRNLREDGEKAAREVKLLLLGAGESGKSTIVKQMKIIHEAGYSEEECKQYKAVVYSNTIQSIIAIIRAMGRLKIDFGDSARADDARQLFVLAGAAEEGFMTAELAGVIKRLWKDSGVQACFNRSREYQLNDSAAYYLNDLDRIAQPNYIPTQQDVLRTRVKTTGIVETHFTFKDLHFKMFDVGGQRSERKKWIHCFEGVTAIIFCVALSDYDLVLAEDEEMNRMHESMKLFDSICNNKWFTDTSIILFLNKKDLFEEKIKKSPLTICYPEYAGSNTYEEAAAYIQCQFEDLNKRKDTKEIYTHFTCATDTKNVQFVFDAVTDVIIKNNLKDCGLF
Sequence of Alpha-galactosidase A (Homo sapiens) (P06280 whole entry, looked up): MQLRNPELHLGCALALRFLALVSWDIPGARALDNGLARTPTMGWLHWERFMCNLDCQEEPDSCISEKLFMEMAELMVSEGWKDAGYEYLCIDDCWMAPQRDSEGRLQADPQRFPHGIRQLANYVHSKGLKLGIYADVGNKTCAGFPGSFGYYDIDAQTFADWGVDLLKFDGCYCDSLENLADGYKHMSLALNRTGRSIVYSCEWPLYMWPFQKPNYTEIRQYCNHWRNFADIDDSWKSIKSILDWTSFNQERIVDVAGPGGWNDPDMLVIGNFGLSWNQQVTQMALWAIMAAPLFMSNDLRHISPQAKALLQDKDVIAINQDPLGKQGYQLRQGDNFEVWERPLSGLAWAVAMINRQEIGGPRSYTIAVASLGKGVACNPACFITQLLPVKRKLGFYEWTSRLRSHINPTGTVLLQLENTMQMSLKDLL
Sequence of Ubiquitin carboxyl-terminal hydrolase 1 (Homo sapiens) (O94782 whole entry, looked up): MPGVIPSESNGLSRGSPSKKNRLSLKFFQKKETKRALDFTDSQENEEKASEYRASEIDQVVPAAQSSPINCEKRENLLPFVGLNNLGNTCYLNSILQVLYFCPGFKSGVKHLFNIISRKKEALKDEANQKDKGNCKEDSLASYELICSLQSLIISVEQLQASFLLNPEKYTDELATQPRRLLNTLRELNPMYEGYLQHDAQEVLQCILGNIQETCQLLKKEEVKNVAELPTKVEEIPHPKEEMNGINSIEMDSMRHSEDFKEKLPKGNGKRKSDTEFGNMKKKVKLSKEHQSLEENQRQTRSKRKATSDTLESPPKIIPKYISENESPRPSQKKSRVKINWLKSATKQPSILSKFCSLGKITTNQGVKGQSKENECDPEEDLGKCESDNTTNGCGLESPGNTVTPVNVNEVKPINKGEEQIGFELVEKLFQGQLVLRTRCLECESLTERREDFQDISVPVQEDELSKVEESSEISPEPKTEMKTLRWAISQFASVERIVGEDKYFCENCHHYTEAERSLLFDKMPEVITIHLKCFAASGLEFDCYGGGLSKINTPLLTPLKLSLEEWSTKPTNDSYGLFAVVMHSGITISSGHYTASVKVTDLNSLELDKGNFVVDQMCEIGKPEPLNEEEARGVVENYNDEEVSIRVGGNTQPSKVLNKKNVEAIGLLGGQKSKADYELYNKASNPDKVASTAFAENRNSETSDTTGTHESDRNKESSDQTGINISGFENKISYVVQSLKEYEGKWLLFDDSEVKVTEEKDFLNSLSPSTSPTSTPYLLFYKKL
Sequence of 3',5'-cyclic-AMP phosphodiesterase 4B (Homo sapiens) (Q07343 whole entry, looked up): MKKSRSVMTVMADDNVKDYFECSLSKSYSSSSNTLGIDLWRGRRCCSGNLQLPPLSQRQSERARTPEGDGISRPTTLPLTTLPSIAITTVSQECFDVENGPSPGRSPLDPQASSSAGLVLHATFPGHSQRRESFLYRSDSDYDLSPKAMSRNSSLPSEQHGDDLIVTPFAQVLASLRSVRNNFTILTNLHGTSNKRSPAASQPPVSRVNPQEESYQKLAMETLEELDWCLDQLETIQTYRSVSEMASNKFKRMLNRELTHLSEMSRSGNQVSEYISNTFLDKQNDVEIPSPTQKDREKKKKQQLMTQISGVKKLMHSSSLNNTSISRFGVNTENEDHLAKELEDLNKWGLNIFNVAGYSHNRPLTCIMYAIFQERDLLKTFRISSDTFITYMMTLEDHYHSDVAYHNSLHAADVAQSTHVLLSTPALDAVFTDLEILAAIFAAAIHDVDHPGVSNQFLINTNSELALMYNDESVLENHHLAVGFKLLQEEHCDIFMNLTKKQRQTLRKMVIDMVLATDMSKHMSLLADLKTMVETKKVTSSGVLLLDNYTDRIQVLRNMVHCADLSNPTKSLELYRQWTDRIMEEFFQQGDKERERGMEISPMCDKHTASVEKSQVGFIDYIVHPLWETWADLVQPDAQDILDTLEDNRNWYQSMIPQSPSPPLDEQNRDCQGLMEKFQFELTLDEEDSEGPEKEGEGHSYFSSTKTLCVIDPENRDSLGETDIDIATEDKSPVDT

Regarding `C=CCN1CCC2(C)c3cc(O)ccc3CC1[C@@H]2C` (stereo partly specified), in experiment [1], the Potency entry was “inactive”.
Still for that read-out and setting: with `OC[C@H]1O[C@@H](n2cnc3cc(Cl)c(Cl)cc32)[C@H](O)[C@H]1O` the entry was “inactive”.
Consider `CC(C)[C@@]1(NC(=O)[C@@H]2C[C@H]3c4cccc5[nH]cc(c45)C[C@@H]3N(C)C2)O[C@@]2(O)[C@H]3CCCN3C(=O)[C@H](Cc3ccccc3)N2C1=O`, for which the Potency result in experiment [2], in experiment [6], in [15], in experiment [16], in experiment [1] and in experiment [17] was “inactive” in each case. The Potency is > 46 µM (inactive) in [3]; > 46 µM (inactive) in experiment [4]; 3.98 µM (active) and 5.01 µM (active) in experiment [8]; 10 µM (active) in [9]; 35.5 µM (active) and inactive in [18]. Also, the call in experiment [5], in experiment [7], in experiment [10], in experiment [11], in experiment [12] and in experiment [13] was inactive. For the same compound, the call in experiment [14] was inactive. Further, the max response in experiment [19] was -30.4% (inactive).

Values taken from PubChem BioAssay (NCATS).
